# Source: PubChem BioAssay (NCATS)
# Values joined by “and” are separate entries in the source; they are usually repeats but may differ in a detail not shown here. Identical values can stand only once. Inconclusive results are not listed. A call without a number means that no potency is given here. Active and inactive are the calls of the source. The call rests on the fitted dose curve; in most records, active means well fitted inhibition curve with a large enough effect; inconclusive means small, poorly fitted or top-dose-only effect; inactive means no such curve, though single readings can be large or run the other way. Starred links: 1 amine or outer side, 2 acyl side, 3 side chain; linkers in the order of their positions; H or OH if unused. Positions of bridges follow the written chain, without caps; N, C: chain ends. Non-standard residues stand in square brackets, D forms with d. Residues, ends and D or L forms follow the SMILES beside them. Chains are numbered I, II in the order given. Actinocin(9to1) = Cc1c2oc3c(C)ccc(C(=O)[*:1])c3nc-2c(C(=O)[*:2])c(N)c1=O; NMeV = CN[CH](C(=O)O)C(C)C; Sar = CNCC(=O)O
# Assay: qHTS to identify inhibitors of the type 1 interferon - major histocompatibility complex class I in skeletal muscle: primary screen against the NCATS Mechanism Interrogation Plate v5.0 (MIPE) Libary (AID 1347411); further: nearly all actives have a fitted effect of over 65% in size
# Conditions: iHSKM cells + IFN-b, HiBiT-tagged MHC-I luminescence, 24 h; series mostly up to 45.8 µM
# Summary of the method: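 Luminescence from HiBiT-tagged endogenous HLA-B*08:01 served as the MHC class I read-out. CRISPR-engineered C25cl48 human myoblasts received 4.0 ng/ml IFN-beta plus compound for 24 hrs, with an 11-point, 1:3 series topping at 46 uM final.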
# Potency means the concentration at half of the fitted maximal effect.
row,SMILES,Potency
1,Cc1cncc2cccc(S(=O)(=O)N3CCCN(C(=O)CN)C[C@@H]3C)c12,inactive
2,C#CCC(Cc1cnc2nc(N)nc(N)c2n1)c1ccc(C(=O)N[C@@H](CCC(=O)O)C(=O)O)cc1 (some centres not stated),inactive
3,O=C(Nc1cccc(Nc2ncc(Br)c(NCCc3cnc[nH]3)n2)c1)N1CCCC1,5.87 µM (active)
4,CC(C(C)N1CC(=O)NC(=O)C1)N1CC(=O)NC(=O)C1 (configuration not stated),inactive
5,CCOC(=O)C1=C(C)NC(=S)NC1c1cccc(O)c1 (configuration not stated),inactive
6,COc1cc(C(C)C)c(Oc2cnc(NC(CO)CO)nc2N)cc1I,inactive
7,Nc1cccc2c1C(=O)N(C1CCC(=O)NC1=O)C2=O (configuration not stated),inactive
8,O=C(O)CCCCCC(=O)NN=C1CCCC1,inactive
9,COC[C@H](NC(=O)c1cnc(C)s1)C(=O)N[C@@H](COC)C(=O)N[C@@H](Cc1ccccc1)C(=O)[C@@]1(C)CO1,0.0523 µM (active)
10,COc1cccc2c1C(=O)c1c(O)c3c(c(O)c1C2=O)C[C@@](O)(C(=O)CO)C[C@@H]3O[C@H]1C[C@H](N)[C@H](OC2CCCCO2)[C@H](C)O1 (some centres not stated),2.62 µM (active) and 2.34 µM (active)
11,"Cc1c2oc3c(C)ccc(C(=O)NC4C(=O)NC(C(C)C)C(=O)N5CCCC5C(=O)N(C)CC(=O)N(C)C(C(C)C)C(=O)OC4C)c3nc-2c(C(=O)NC2C(=O)NC(C(C)C)C(=O)N3CCCC3C(=O)N(C)CC(=O)N(C)C(C(C)C)C(=O)OC2C)c(N)c1=O (configuration not stated) (I: TVP[Sar][NMeV] / II: TVP[Sar][NMeV]; ester I:1-I:C, II:1-II:C; linker I:N-II:N via Actinocin(9to1); configuration not given here)",0.114 µM (active)
12,Nc1nc2c(c(=O)[nH]1)N(C=O)[C@H](CNc1ccc(C(=O)N[C@@H](CCC(=O)O)C(=O)O)cc1)CN2,inactive
13,O=C(Nc1nnc(-c2ccco2)o1)c1cc(-c2ccccc2)nc2ccccc12,inactive
14,C=C(C)[C@@H]1CC[C@]2(C)CC[C@]3(C)[C@H](CC[C@@H]4[C@@]5(C)CC[C@H](O)C(C)(C)[C@H]5CC[C@]43C)[C@@H]12,inactive
15,CC(C)c1cnn2c(NCc3ccccc3)cc(NCCCCCCN)nc12,26.2 µM (active)
16,CCCNS(=O)(=O)Nc1ncnc(OCCOc2ncc(Br)cn2)c1-c1ccc(Br)cc1,inactive

row,SMILES,Potency
1,O=C(O)c1ccc(Nc2ncc3c(n2)-c2ccc(Cl)cc2C(c2c(F)cccc2F)=NC3)cc1,inactive
2,CCCCCCCCCCCC(CC1OC(=O)C1CCCCCC)OC(=O)C(CC(C)C)NC=O (configuration not stated),inactive
3,O=C1CSC(=O)N1C(CCc1ccncc1)COc1ccc(-c2cccc([N+](=O)[O-])c2)cc1 (configuration not stated),inactive
4,NC(=O)Nc1sc(-c2ccc(F)cc2)cc1C(N)=O,1.65 µM (active)
5,C=Cc1c(C)c2cc3nc(cc4[nH]c(cc5nc(cc1[nH]2)C(C)=C5CCC(=O)O)c(CCC(=O)OC)c4C)[C@@]1(C)C3=CC=C(C(=O)OC)[C@H]1C(=O)OC,inactive
6,C[C@H](O)[C@@H]1C(=O)N2C(C(=O)O)=C(S[C@@H]3CN[C@H](CNS(N)(=O)=O)C3)[C@@H](C)[C@@H]12,inactive
7,CCN(C(=O)c1c(O)c2c(Cl)cccc2n(C)c1=O)c1ccccc1,inactive
8,OCCNC1CCCc2c1[nH]c1ccc(-c3ccccc3)cc21 (configuration not stated),20.8 µM (active)
9,Cc1cc(O)c2c(c1)C(=O)c1cccc(O)c1C2=O,inactive
10,CCOC(=O)[C@@H](N)Cc1ccc(-c2cc(O[C@H](c3ccc(Cl)cc3-n3ccc(C)n3)C(F)(F)F)nc(N)n2)cc1,9.3 µM (active)
11,O=[N+]([O-])c1cn2c(n1)OC[C@@H](OCc1ccc(OC(F)(F)F)cc1)C2,inactive
12,COc1cc(OC)c(NC(=O)Nc2cc(C)on2)cc1Cl,inactive
13,N#Cc1c(C2CCNCC2)cc(-c2c(O)cccc2OCC2CC2)nc1N,8.29 µM (active)
14,NC1=N[C@H]2[C@H](CS[C@H]2CCCCC(=O)O)N1,inactive
15,N#Cc1cc(NC(=O)Nc2nnc(-c3ccncc3)s2)ccc1-c1cn[nH]c1,inactive
16,CCCc1nc(C(C)(C)O)c(C(=O)O)n1Cc1ccc(-c2ccccc2-c2nn[nH]n2)cc1,inactive
